# From PubChem BioAssay (NCI)
# This is part of a sample that, as a whole, favours compounds with a hit. Of some 83,000 tested, about 20% had one in any assay.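 Note: values are percent growth. 100 is the growth of untreated cells, values between 100 and 0 indicate rising inhibition; between -100 and 0 indicates cell death.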 A number with no mark means an inactive call. Calls of active or inactive are those of the source. The calls were made as follows: active = growth percent below 10; inactive = the rest.
# Assays:
# Assay in all cases: NCI-60 one-dose screen, 48 h (100 = growth as untreated, 0 = no growth, -100 = all killed)
# Conditions in all cases: 10 µM unless noted
# DU-145 prostate = tested on: DU-145 prostate
# K-562 leukemia = tested on: K-562 leukemia
# MALME-3M melanoma = tested on: MALME-3M melanoma
# MDA-MB-231 breast = tested on: MDA-MB-231 breast
# RXF 393 renal = tested on: RXF 393 renal
# SF-268 CNS = tested on: SF-268 CNS
# SF-295 CNS = tested on: SF-295 CNS
# SF-539 CNS = tested on: SF-539 CNS
# UACC-257 melanoma = tested on: UACC-257 melanoma
# M14 melanoma = tested on: M14 melanoma
# HCT-15 colon = tested on: HCT-15 colon
# HT29 colon = tested on: HT29 colon
# SNB-75 CNS = tested on: SNB-75 CNS
# SNB-19 CNS = tested on: SNB-19 CNS
# U251 CNS = tested on: U251 CNS
# PC-3 prostate = tested on: PC-3 prostate
# SK-MEL-5 melanoma = tested on: SK-MEL-5 melanoma
# UACC-62 melanoma = tested on: UACC-62 melanoma
# LOX IMVI melanoma = tested on: LOX IMVI melanoma
# SK-MEL-28 melanoma = tested on: SK-MEL-28 melanoma
SMILES,growth (DU-145 prostate),growth (K-562 leukemia),growth (MALME-3M melanoma),growth (MDA-MB-231 breast),growth (RXF 393 renal),growth (SF-268 CNS),growth (SF-295 CNS),growth (SF-539 CNS),growth (UACC-257 melanoma),growth (M14 melanoma),growth (HCT-15 colon),growth (HT29 colon),growth (SNB-75 CNS),growth (SNB-19 CNS),growth (U251 CNS),growth (PC-3 prostate),growth (SK-MEL-5 melanoma),growth (UACC-62 melanoma),growth (LOX IMVI melanoma),growth (SK-MEL-28 melanoma)
CC1=C/C(=N\N=C2/C=C(C)CC(C)(C)C2)CC(C)(C)C1,105%,86.9%,96.4%,106%,114%,93.4%,102%,105%,90.2%,103%,106%,91.8%,94.9%,102%,96%,94.8%,99%,93.8%,100%,116%
Cn1c2ccccc2c2c(OC(=O)c3ccccc3)c3c(nc21)-c1ccccc1C3,104%,104%,104%,85.6%,109%,96.4%,100%,102%,95.7%,93.8%,105%,92.1%,90.8%,105%,107%,87.3%,96.6%,92.5%,88.3%,111%
C=C(C)[C@@H]1CC[C@]2(C(=O)O)CC[C@]3(C)[C@H](CC[C@@H]4[C@@]5(C)C[C@@H](CC#Cc6ccccc6C)C(=O)C(C)(C)[C@@H]5CC[C@]43C)[C@@H]12,34.4%,14%,61.1%,48.2%,51.8%,48.4%,33.1%,36%,39.9%,40.6%,20.9%,22.3%,58.1%,40%,25.4%,31.4%,28.2%,41.4%,43.6%,42.9%
CSc1cccc(NC(=O)Nc2nc3c(C)cccc3s2)c1,114%,89.8%,93.5%,116%,104%,104%,97.3%,89.3%,98.7%,98%,97.9%,99.5%,76.7%,98.2%,98.9%,95.7%,95.6%,78.3%,97.5%,112%
COC(=O)/C=C1\SC(=Nc2ccc(F)cc2)N(CCc2c[nH]c3ccccc23)C1=O,102%,88%,99.9%,96.9%,110%,104%,97.7%,109%,72.4%,102%,98.3%,66.3%,108%,103%,98.2%,87.9%,99.5%,82.6%,90%,112%
[2H]c1nc(Nc2ncc3cc(C(=O)N(C)C)n(C4CCCC4)c3n2)c([2H])c([2H])c1N1C([2H])([2H])C([2H])([2H])NC([2H])([2H])C1([2H])[2H],88.4%,53.2%,62.4%,51%,62.9%,75.3%,72.1%,71.5%,60%,70.7%,79.9%,27.6%,69.7%,61.5%,56.1%,54.6%,72.3%,64.6%,40.2%,84.2%
CC1CCN(CCCCCOc2ccc3oc4ccccc4c(=O)c3c2)CC1,83.9%,33.7%,44.4%,76.5%,69.1%,79.3%,89.8%,77.8%,9.5% (active),41%,35.7%,10.8%,84.7%,87.5%,67.5%,80.8%,-12.2% (active),14.3%,53.3%,87.7%
COc1cc(C(C)c2ccc3c(ccn3C)c2)cc(OC)c1OC (stereo not given),-15.3% (active),6.54% (active),68%,28.1%,53.1%,31.4%,15.5%,-6.4% (active),61%,11.3%,15.9%,3.88% (active),47%,33.5%,14.4%,23.2%,-51.8% (active),32.7%,23.2%,67%
CC(C)(C)c1nc2c(s1)c1nc(N)ncc1c1ccc(NS(=O)(=O)c3c(F)cccc3F)c(F)c12,49.9%,66.3%,-31.6% (active),29.2%,13.6%,79.1%,60.7%,79.7%,-13.1% (active),7.08% (active),42.7%,10.8%,57.4%,105%,73%,51.9%,36.1%,-2.66% (active),20.5%,4.5% (active)
COc1ccc2c(c1)Oc1nc(N)c(C#N)c(N)c1C2Sc1ccc(SC)cc1 (stereo not given),46.2%,2.45% (active),-22.5% (active),10.5%,-54.8% (active),61.4%,80.8%,14.7%,67.3%,27.6%,-10.9% (active),17.2%,34.2%,58.2%,13.9%,35.9%,40.8%,50.7%,-39.2% (active),32.7%
Nc1ccccc1NS(=O)(=O)c1ccc(Cl)cc1,94.2%,95.9%,87.5%,98.2%,115%,93.5%,101%,95.6%,98.4%,97.1%,102%,91.7%,81.8%,96.6%,101%,91.5%,94.4%,91.4%,92.1%,96.8%
C=C(C)[C@@H]1CC[C@]2(C(=O)OCCOCCOCC[P+](c3ccccc3)(c3ccccc3)c3ccccc3)CC[C@]3(C)[C@H](CC[C@@H]4[C@@]5(C)CC[C@H](OC(C)=O)C(C)(C)[C@@H]5CC[C@]43C)[C@@H]12,-91.1% (active),-74.3% (active),-85.1% (active),-91.3% (active),-90.4% (active),-74.7% (active),-92% (active),-90.9% (active),-83.4% (active),-83.1% (active),-81.3% (active),-88.5% (active),-87.2% (active),-93.6% (active),-95.4% (active),-90.2% (active),-98.5% (active),-86.5% (active),-93.2% (active),-86.7% (active)
COc1ccc2cc(/C=C3\N=C(c4cc(OC)c(OC)c(OC)c4)OC3=O)c(OC)nc2c1,110%,90.1%,104%,91.5%,119%,98.2%,98.7%,101%,95.5%,111%,99.4%,98.8%,98.3%,94.6%,92.8%,93.6%,103%,89.7%,102%,110%
O=[N+]([O-])c1ccc(N=Nc2c(O)c(N=Nc3cc([N+](=O)[O-])cc([N+](=O)[O-])c3O)cc(N=Nc3cc(S(=O)(=O)O)cc4cc(S(=O)(=O)O)cc(O)c34)c2O)cc1,108%,77.7%,101%,102%,112%,101%,106%,102%,105%,92.4%,101%,99.1%,91.1%,105%,105%,86.7%,108%,95.5%,90.1%,99%
CCOC(=O)/C=C1\SC(=Nc2ccc(C#N)cc2)N(CCN2C(=O)/C(=C/C(=O)OCC)SC2=Nc2ccc(C#N)cc2)C1=O,41.7%,7.43% (active),98.6%,16.3%,49.7%,29.7%,76.8%,41.6%,77.3%,52.3%,2.58% (active),15.7%,53.6%,28.2%,-7.96% (active),39.6%,58.8%,33.6%,0.0355% (active),97%
